These results are taken from PubChem BioAssay.

The nature of test [1]: circadian clock period modulators, cell-based, LOPAC library, luminescence reporter (AID 2774).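 Further: values are relative to mean of DMSO wells on each plate.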 The note with it: circadian reporter cells, at 7 µM, actives lie on both sides.
Test [2] deals with Hepatitis C virus NS3 helicase. As to the kind of experiment: HCV NS3 helicase inhibitors, primary screen, biochemical, fluorescence polarization, LOPAC1280 library (AID 687035; in the data active means inhibition above about 37%). The note with it: Purified HCV NS3 helicase, Cy5-dT15 ssDNA binding fluorescence polarization; stronger effect = higher value; concentration not given here. (Fluorescence polarisation rises when a labelled molecule tumbles more slowly, as on binding a larger partner.)

Test [3] can be described thus: Cy5 fluorescence quenching or enhancement artefacts, artefact control for HCV NS3 helicase inhibitor project, biochemical, LOPAC1280 (AID 687037). The note with it: Cy5-DNA-NS3h complex fluorescence interference counterscreen.
Test [4] in a line: sensitizers of A549 cells to miR-34 induction, primary screen, imaging, A549 dox-inducible miR-34, nuclei and caspase counts (AID 1347080;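 active means compounds whose cell count with miR-34 switched on is under 0.7 times the count with it off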). Conditions: A549 miR-34 inducible, Hoechst nuclei count, 48 h.
Test [5] is described as follows: phospholipid biosynthesis inhibitors in animal cells, primary screen, cell-based, LOPAC library, screen 4 (AID 1347384). The note with it: phospholipid biosynthesis inhibition screen, at 10 µM.
Test [6] can be described thus: viability rescue of complex I mutant cybrids, primary screen, cell-based, galactose medium, ATP luminescence (AID 1645843;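 active means z-score of at least 1.8 in each of two replicates, scored against plate mean and spread of sample wells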;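 further: positive z means more ATP and so rescue of galactose-driven cybrid death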). The note with it: complex I mutant cybrid cells, 72 h, stronger effect = higher value.
[7] abbreviates: stronger effect = lower value, cell number ratio, induced over uninduced.
The mark [8] stands for this setting: measured here: relative caspase fold change +Dox/-Dox.
Where [9] appears, read: measured here: total cells with miR-34 induction, stronger effect = lower value.
Setting [10] is: measured here: total cells without miR-34 induction.

Activity calls are given as the source filed them. Unless noted, how the calls were made is not given here.

In the case of `NC(Cc1cccc(-c2ccccc2CP(=O)(O)O)c1)C(=O)O` (centres undefined), in test [1], the period change is -0.07 h (inactive). Besides, the inhibition – broadly, the drop in the measured response relative to a control, in per cent – in test [2] was -5% (inactive). The fluorescence ratio (interference) in test [3] is 1 (inactive). The fold change was 0.998 (inactive) in test [4] (setting [7]) and 1.77 in test [4] (setting [8]). The cell count amounted to 10900 in test [4] (setting [9]) and 11000 in test [4] (setting [10]). In addition, the call in test [5] was inactive. In addition, the z-score in test [6] was 0.42 (inactive).

On to `O=c1[nH]ccc2c(O)cccc12`, for which the period change in test [1] was 0.03 h (inactive). For the same compound, the inhibition in test [2] is -3% (inactive). The fluorescence ratio (interference) in test [3] is 0.9 (inactive). The values for the fold change in test [4] (setting [7]) and in test [4] (setting [8]) were 1.09 (inactive) and 1.24, respectively. For the same compound, the cell count in test [4] (setting [9]) was 10100; in test [4] (setting [10]), 9200. Moreover, in test [5], the compound was called inactive. For the same compound, the z-score in test [6] is 0.02 (inactive).

With `Cn1c(=O)c2c(nc(/C=C/c3cccc(Cl)c3)n2C)n(C)c1=O`, the period change in test [1] was 0.15 h (inactive). Also, the inhibition in test [2] was -2% (inactive). Further, the fluorescence ratio (interference) in test [3] is 1 (inactive). The results for the fold change in test [4] (setting [7]) and in test [4] (setting [8]) were 1.03 (inactive) and 1.2, respectively. Besides, the cell count in test [4] (setting [9]) was 9630; in test [4] (setting [10]), 9370. The outcome in test [5] was inactive. Moreover, in test [6], the z-score was 1.26 (inactive).

Consider `O=c1ccn([C@@H]2O[C@H](COP(=O)(O)OP(=O)(O)O)[C@@H](O)[C@H]2O)c(=O)[nH]1`, for which the period change in test [1] is 0.165 h (inactive). Moreover, the inhibition in test [2] was -1% (inactive). Further, the fluorescence ratio (interference) in test [3] was 1 (inactive). Moreover, the fold change in test [4] (setting [7]) was 0.992 (inactive); in test [4] (setting [8]), 1.43. For the same compound, the cell count amounted to 9420 in test [4] (setting [9]) and 9500 in test [4] (setting [10]). Moreover, in test [5], the compound was classed as inactive. Also, the z-score in test [6] was 0.745 (inactive).

Regarding `O=C(O)CCC(C(=O)O)N1C(=O)c2ccccc2C1=O` (centres undefined), the period change in test [1] is -0.075 h (inactive). The inhibition in test [2] was -4% (inactive). Besides, the fluorescence ratio (interference) in test [3] was 1 (inactive). In addition, the figures for the fold change in test [4] (setting [7]) and in test [4] (setting [8]) were 1.05 (inactive) and 0.915, respectively. The cell count turned out to be 10300 in test [4] (setting [9]) and 9760 in test [4] (setting [10]). The outcome in test [5] was inactive. The z-score in test [6] is 0.255 (inactive).

Consider `O=c1[nH]c2cc(Cl)ccc2c(O)c1-c1ccc(Oc2ccccc2)cc1`, for which the period change in test [1] was -0.015 h (inactive). Besides, in test [2], the inhibition was -2% (inactive). In addition, the fluorescence ratio (interference) in test [3] is 1 (inactive). Also, the figures for the fold change in test [4] (setting [7]) and in test [4] (setting [8]) were 1.06 (inactive) and 0.974, respectively. Also, the cell count came out at 10400 in test [4] (setting [9]) and 9850 in test [4] (setting [10]). Besides, the outcome in test [5] was inactive. The z-score in test [6] is 0.965 (inactive).

As to `C[N+](C)(C)CC=O`, the period change in test [1] was -0.2 h (inactive). In addition, in test [2], the inhibition was -5% (inactive). Also, in test [3], the fluorescence ratio (interference) is 0.9 (inactive). Besides, the fold change in test [4] (setting [7]) was 1 (inactive); in test [4] (setting [8]), 1.36. In addition, the cell count in test [4] (setting [9]) and in test [4] (setting [10]) was 10200 in each case. Also, the outcome in test [5] was inactive. Also, in test [6], the z-score is 0.245 (inactive).

Consider `Nc1ncnc2c1nc(Br)n2C1OC2COP(=O)(O)O[C@@H]2C1O` (some centres undefined), for which the period change in test [1] was -0.095 h (inactive). Moreover, the inhibition in test [2] was -5% (inactive). For the same compound, the fluorescence ratio (interference) in test [3] was 0.9 (inactive). For the same compound, the results for the fold change in test [4] (setting [7]) and in test [4] (setting [8]) were 0.962 (inactive) and 1.6, respectively. The cell count in test [4] (setting [9]) worked out at 8440; in test [4] (setting [10]), 8780. Also, the compound was called inactive in test [5]. In test [6], the z-score was 0.735 (inactive).

In the case of `NC1(C(=O)O)CCCCC1`, the period change in test [1] was -0.115 h (inactive). In addition, the inhibition in test [2] was -2% (inactive). Besides, the fluorescence ratio (interference) in test [3] is 1 (inactive). Moreover, the fold change in test [4] (setting [7]) was 0.983 (inactive); in test [4] (setting [8]), 2.37. Besides, the cell count in test [4] (setting [9]) was determined as 10700; in test [4] (setting [10]), 10900. For the same compound, the compound was classed as inactive in test [5]. Besides, the z-score in test [6] is 0.63 (inactive).

For `N[C@@H](CCCC(=O)O)C(=O)O`, the period change in test [1] is 0.11 h (inactive). In addition, the inhibition in test [2] was -1% (inactive). The fluorescence ratio (interference) in test [3] was 0.9 (inactive). In addition, the fold change in test [4] (setting [7]) was 1.05 (inactive); in test [4] (setting [8]), 0.58. In addition, the cell count in test [4] (setting [9]) was determined as 10400; in test [4] (setting [10]) it was 9930. The compound was classed as inactive in test [5]. Further, the z-score in test [6] is 0.595 (inactive).

In the case of `CCCC[C@@]1(C2CCCC2)Cc2cc(OCC(=O)O)c(Cl)c(Cl)c2C1=O`, the period change in test [1] was -0.06 h (inactive). In addition, in test [2], the inhibition was 0% (inactive). In test [3], the fluorescence ratio (interference) was 1 (inactive). The fold change is 0.958 (inactive) in test [4] (setting [7]) and 1.45 in test [4] (setting [8]). The cell count in test [4] (setting [9]) worked out at 8870; in test [4] (setting [10]), 9260. The call in test [5] was inactive. For the same compound, the z-score in test [6] is 2.93 (active).
